In all, about 75,000 compounds went through this assay and about 20 (0.03%) were called active. Calls come from the whole dose curve; as a rule, active = well fitted inhibition curve with a large enough effect; inconclusive = small, poorly fitted or top-dose-only effect; inactive = no such curve, though single readings can be large or run the other way. Only a sample is shown. Square brackets hold non-standard residues; d marks the D form. Peptide text beside a SMILES is read from it. ξ: configuration not given here. ξV = CC(C)C(N)C(=O)O
molecular target: Breast cancer type 1 susceptibility protein (Homo sapiens) (UniProt P38398); test: qHTS Assay for Inhibitors of BRCT-Phosphoprotein Interaction (Red Fluorophore); details: BRCT-phosphopeptide binding, red fluorescence polarization; series mostly up to 76.9 µM; activity change, negative = inhibition: at the top concentration
Experimental: NIH Molecular Libraries Screening Centers Network [MLSCN]
NIH Chemical Genomics Center [NCGC]
PI Name: Natarajan, Amarnath; University of Texas
A complex of BRCT (C-terminal portion of BRCA1, MW ~35 kDa, His-tagged) and fluorescently labeled pBACH1 phosphorylated 10 aa peptide fragment of BACH1, a helicase implicated in DNA repair, is incubated with library members. Inhibitors of BRCT-pBACH1 binding are detected by a decrease in the fluorescence polarization (FP) of the fluorophore. In order to minimize the effect of fluorescence artifacts and to increase the overall robustness of the screen, the compound library members were incubated in separate reactions with rhodamine-labeled probe-protein complexes. Protein and labeled probes were supplied by Dr. Amarnath Natarajan, Department of Pharmacology and Toxicology, University of Texas Medical Branch Galveston, TX.
Assay Buffer: 16mM Na2HPO4, 4 mM NaH2PO4, 150 mM NaCl, 1 mM EDTA, 1 mM DTT, 0.02% NaN3, and 0.01% Tween 20 at pH 7.3.
Assay Controls: 100 nM TAMRA labeled decapeptide dispensed into columns 3 and 4 to generate negative control (full inhibition of
binding, -100 % activity). 100 nM labeled decapeptide/100 nM protein in columns 1, 2, 5 - 48. Titration of unlabeled decapeptide control (from 10 mM, then 1:2 dilution in duplicate) pin-transferred to column 2, rows 1 to 16. Column 1 is neutral.
Three uL of reagents were dispensed to 1536-well Greiner black solid-bottom plates. Compounds and controls (23 nL) were transferred via Kalypsys PinTool. The plates were incubated for 12 min at room temperature, and then read on ViewLux (Perkin-Elmer) High-throughput CCD imager using BODIPY for the rhodamine-labeled decapeptide probe polarization filter sets. During dispense, reagent bottles were kept submerged into 4 deg C water bath and all liquid lines were covered with aluminum foil to minimize probe and protein degradation. All screening operations were performed on a Kalypsys robotic system (Kalypsys, Inc., San Diego, CA) containing one RX-130 and two RX-90 anthropomorphic robotic arms. The timing and order of assay plates passing through the screening system were adjusted such that each compound library plate was assayed against the fluorescein- and rhodamine-labeled assay systems at immediately adjacent time points.
% is set by controls: 0 for no effect and ±100 for the full control effect.

Breast cancer type 1 susceptibility protein (Homo sapiens), sequence (P38398 whole entry, looked up): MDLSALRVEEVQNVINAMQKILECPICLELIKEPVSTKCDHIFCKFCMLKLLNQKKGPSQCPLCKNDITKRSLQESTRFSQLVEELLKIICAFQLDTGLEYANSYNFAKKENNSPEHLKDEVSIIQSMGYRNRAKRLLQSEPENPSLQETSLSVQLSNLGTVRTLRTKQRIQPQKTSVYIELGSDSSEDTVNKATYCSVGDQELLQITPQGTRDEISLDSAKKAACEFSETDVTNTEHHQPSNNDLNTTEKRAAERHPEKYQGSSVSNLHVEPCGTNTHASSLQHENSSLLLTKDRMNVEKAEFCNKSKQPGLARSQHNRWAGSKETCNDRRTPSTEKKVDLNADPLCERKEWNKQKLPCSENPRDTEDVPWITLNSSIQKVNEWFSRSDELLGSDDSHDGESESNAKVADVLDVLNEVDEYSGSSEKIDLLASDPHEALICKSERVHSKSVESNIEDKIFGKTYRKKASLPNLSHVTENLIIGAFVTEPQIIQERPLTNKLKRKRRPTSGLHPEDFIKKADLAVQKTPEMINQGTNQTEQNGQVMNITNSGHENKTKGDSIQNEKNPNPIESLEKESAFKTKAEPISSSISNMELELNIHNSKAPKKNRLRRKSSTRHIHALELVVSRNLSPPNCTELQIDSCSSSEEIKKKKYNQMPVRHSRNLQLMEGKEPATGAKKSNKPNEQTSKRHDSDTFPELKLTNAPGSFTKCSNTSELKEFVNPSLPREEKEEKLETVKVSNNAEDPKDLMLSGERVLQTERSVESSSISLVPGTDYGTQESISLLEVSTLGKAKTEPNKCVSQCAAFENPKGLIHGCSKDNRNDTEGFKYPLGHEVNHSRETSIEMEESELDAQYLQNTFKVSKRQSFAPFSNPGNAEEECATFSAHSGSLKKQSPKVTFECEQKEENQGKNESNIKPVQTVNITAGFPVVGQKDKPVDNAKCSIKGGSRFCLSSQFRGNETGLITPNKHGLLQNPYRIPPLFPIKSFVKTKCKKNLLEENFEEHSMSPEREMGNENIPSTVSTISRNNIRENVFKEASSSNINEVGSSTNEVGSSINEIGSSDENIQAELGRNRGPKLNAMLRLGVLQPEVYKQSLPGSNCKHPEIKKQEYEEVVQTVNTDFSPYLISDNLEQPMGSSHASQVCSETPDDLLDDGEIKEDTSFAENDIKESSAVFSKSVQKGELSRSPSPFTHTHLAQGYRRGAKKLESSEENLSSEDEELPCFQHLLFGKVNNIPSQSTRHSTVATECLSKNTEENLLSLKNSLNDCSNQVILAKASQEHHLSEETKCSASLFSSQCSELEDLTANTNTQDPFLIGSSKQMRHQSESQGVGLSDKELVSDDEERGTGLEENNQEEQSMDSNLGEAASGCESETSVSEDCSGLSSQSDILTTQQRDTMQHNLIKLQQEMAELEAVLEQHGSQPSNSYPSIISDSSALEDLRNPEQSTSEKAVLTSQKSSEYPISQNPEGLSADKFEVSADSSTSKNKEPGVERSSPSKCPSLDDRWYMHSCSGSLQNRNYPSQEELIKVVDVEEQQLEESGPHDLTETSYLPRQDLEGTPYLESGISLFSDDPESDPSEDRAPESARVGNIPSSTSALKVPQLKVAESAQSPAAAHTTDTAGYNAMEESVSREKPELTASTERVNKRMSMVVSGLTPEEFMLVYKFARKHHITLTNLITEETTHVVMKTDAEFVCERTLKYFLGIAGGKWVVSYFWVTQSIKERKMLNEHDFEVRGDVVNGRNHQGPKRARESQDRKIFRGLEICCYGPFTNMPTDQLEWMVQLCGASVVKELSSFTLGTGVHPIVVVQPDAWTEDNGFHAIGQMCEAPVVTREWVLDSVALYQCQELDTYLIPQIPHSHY

Activity change, negative = inhibition, inactive:
CCS(=O)(=O)N1CCN(C(=O)c2cccs2)CC1 -0.859%
Cc1nc2cnc(Nc3ccccc3)nc2n(Cc2ccc(F)cc2)c1=O 2.61%
CCCCC[C@H](O)CCCC(=O)O 1.58%
COc1ccc(-c2cc(C(F)(F)F)nc(SCCC(=O)NCc3ccco3)n2)cc1 -0.281%
CCn1cc(C(=O)NCC2COc3ccccc3O2)c2cc(OC)c(OC)cc2c1=O (stereo not given) -0.433%
CC(=O)NC(C(=O)NCC(N)=O)C(C)C (stereo not given) (Ac-[ξV]-Gly-NH2) 0.622%
CN1CCCC1CCO[C@@](C)(c1ccccc1)c1ccc(Cl)cc1 (stereo not given in full) 1.2%
Nc1ccccc1N 0.594%
COC(=O)[C@@H]1C[C@H]2CC[C@H](O)C[C@H]2N1Cc1ccc(N2CCN(C)CC2)cc1 -0.952%
O=C(O)c1cccc(S(=O)(=O)NCCO)c1 1.54% [at 15.4 µM]
CCCN1[C@H](C(=O)OC)C[C@@]2(O)[C@@H](O)[C@@H](O)[C@@H](O)C[C@@H]12 0.469%
CCOC(=O)c1sc(NC(=S)n2cc(C)cn2)c(C(=O)OCC)c1C -1.09%
CCc1nc(C)cn1S(=O)(=O)c1cc(OC)c(C)cc1C 0.696%
COc1ccc(CN2C(=O)CN=C2Nc2ccc(C)cc2C)cc1 0.673%
COc1ccc2c(c1OC)C(=O)N(c1ncn[nH]1)C2 -2.61%
C=CCn1c(COc2ccccc2)nnc1SCC(=O)NCC(=O)OCC 0.0764%
Clc1ccc(C2[C@H]3CN(CC4CCCCC4)[C@H](c4ccccc4)C34CC2(c2cccnc2)C4)cn1 (stereo not given in full) 0.586%
COCC(=O)N1CCC2(CCCN(c3ccccc3)C2)CC1 -0.355%
Cc1cccc(Cn2c(SCCO)nc3c2c(=O)n(C)c(=O)n3C)c1 -1.18%
CS(=O)(=O)N(CC(=O)N1CCOCC1)c1ccc2c3c(cccc13)CC2 0.749%
Cc1cc(C)nc(SCc2nnc(SCC(=O)Nc3ncc(C)s3)n2Cc2ccco2)n1 -0.299%
CCOc1ccc(CNC(=O)C2CC(=O)N(C3CCCC3)C2)cc1OC (stereo not given) 1.07%
O=C(Nc1cccc(F)c1)c1ccc(S(=O)(=O)N2CCCC2)cc1 1.38%
COc1ccc(-c2cc(C(F)(F)F)n3nc(C(=O)N4CCOCC4)c(Cl)c3n2)cc1 -0.981%
O=C(OCC(O)C(O)COC(=O)c1ccccc1)c1ccccc1 (stereo not given) -0.448%
O=C(c1cnn2ccccc12)N1CCc2ccccc21 -0.328%
CCCNS(=O)(=O)c1ccc2c(c1)CCCN2C(C)=O 0.548%
CC1Cc2ccccc2N1C(=O)Cn1cnc2ccccc2c1=O (stereo not given) 0.0211%
COC(=O)COc1ccc(S(=O)(=O)Nc2ccc(NC(C)=O)cc2)cc1 -0.143%
O=C1CCC(C(=O)Nc2ccc(OC(F)F)cc2)N1 (stereo not given) -0.0225%
CCOC(=O)N1CCN(C(=O)c2cc3c(-c4ccc(Cl)cc4)nn(C)c3s2)CC1 0.778%
O=C1c2cccnc2C(=O)N1Cc1cccs1 0.534%
Nc1nc(N)c2[nH]c(CNc3ccc(C(=O)O)cc3)nc2n1 1.19% [at 15.4 µM]
O=C(O)[C@@H]1[C@@H](C(=O)O)[C@]23C[C@@]2(C(=O)O)[C@]2(C(=O)O)CCC3=C3CCCC312 1.09% [at 15.4 µM]
CC(=O)Nc1ccc(S(=O)(=O)N2CCN(CCCOc3cc(C)ccc3C)CC2)cc1 -0.555%
O=C(CSc1nc2[nH]ncc2c(=O)n1-c1ccccc1)N1CCCc2ccccc21 12.7%
CC(C)CNC(=O)C1CCCN(S(=O)(=O)c2ccc(-n3cnnn3)cc2)C1 (stereo not given) 1.01%
Cn1c(N)c(C(=O)COC(=O)c2cc(C(F)(F)F)nc3c(C(F)(F)F)cccc23)c(=O)n(C)c1=O -2.05%
CCCC1CC(C)(C(=O)Cn2[nH]c(=O)ccc2=O)OC1=O (stereo not given) -1.89%
C[C@@H]1O[C@@H](OC[C@H]2O[C@@H](Oc3c(-c4cccc(O)c4O)oc4cc(O)cc(O)c4c3=O)[C@H](O)[C@@H](O)[C@@H]2O)[C@H](O)[C@H](O)[C@H]1O 0.502%
CCOC(=O)C1CCCCN1Cc1ccc(OC)c(OC)c1OC (stereo not given) -0.0383%
O=C(Nc1c(-c2ccccc2)nc2c(Br)cc(Br)cn12)c1ccco1 -1.98%
Cc1ccc(S(=O)(=O)N2CCN(C(=O)CCC(=O)NC3CCCc4ccccc43)CC2)cc1 (stereo not given) 1.14%
C[C@@H]1C[C@H]2[C@@H]3C[C@H](F)C4=CC(=O)C=C[C@@]4(C)[C@]3(F)[C@H](O)C[C@]2(C)[C@@]1(O)C(=O)CO -0.634% [at 34.4 µM]
Cc1oc(CC(C)C)c(CN2CCCC2)c1C(=O)O -0.0692%
Fc1ccc(OCc2nn3c(Cn4nnc5ccccc54)nnc3s2)cc1 -0.165%
COc1ccc(OC)c(NC(=O)CCN2CCC(C)CC2)c1 -1.49%
COC(=O)c1c(-c2ccc(C)cc2)csc1N -0.205%
O=C(OC(C(=O)NC1CCCC1)c1ccc(F)cc1)c1ccno1 (stereo not given) 1.14%
CCOc1ccccc1NC(=O)CCc1ccc(C)o1 0.664%
Cc1c(C(=O)OCC(=O)N(CCC#N)c2ccccc2)oc2c1ccc1ccccc12 -1.38%
O=C1c2cccnc2C(Nc2ccc(S(=O)(=O)N3CCCCCC3)cc2)N1Cc1ccccc1 (stereo not given) -1.92%
Cc1cc(C)n(C(=O)c2ccc(S(=O)(=O)N3CCCC3)cc2)n1 0.192%
Cn1c(SCc2nc3ccccc3s2)nnc1-c1ccc2c(c1)OCO2 1.04%
COC(=O)[C@@H]1C[C@@]2(O)[C@H](O)[C@H](O)[C@H](O)C[C@H]2N1Cc1ccc(C(C)(C)C)cc1 0.112%
CC1=C(C(=O)OCc2ccccc2)C(c2ccco2)n2ncnc2N1 (stereo not given) 0.427%
CCOC(=O)N1CCC(NC(=O)C(C)n2c3ccccc3c3cnn(C)c(=O)c32)CC1 (stereo not given) -0.528%
C=CCNc1nnc(C)c2ccccc12 -0.8%
COc1cccc(N(CC(=O)Nc2cccc(F)c2)S(C)(=O)=O)c1 1.38%
Cc1cnc(CNc2ncncc2-c2ccccc2Cl)cn1 -0.849%
O=C(Cn1nc(C(F)(F)F)c2c1CCC2)NCc1ccc(F)cc1 2.4%
O=C1CC(N2CCN(C(c3ccccc3)c3ccccc3)CC2)C(=O)N1 (stereo not given) 0.264%
CCOC(=O)c1cccc(NC(=O)CCc2c(C)nc3ncnn3c2C)c1 -1.78%
C/C(=C\c1ccco1)C1Nc2cccc3cccc(c23)N1 -2.79%
Brc1ccc(OCCn2ccnc2)cc1 1.45%
O=C(Cl)c1ccccc1[N+](=O)[O-] 0.844%
CO/N=C\[C@@H](C)[C@H](OCc1ccccc1)C(C)C -2.08% [at 15.4 µM]
Cc1cccc(-c2cc(=O)c3cc(C)ccc3o2)c1 -3.67%
Cc1cnc(NC(=O)CSc2nnc(-c3ccc(Cl)cc3Cl)n2N)s1 1.12%
CCn1nnc(NC(=O)c2cc(Cl)c(OC)c(Cl)c2)n1 0.626%
O=C(CSc1nnc2scc(-c3ccc(F)cc3)n12)NCc1ccco1 -3.16%
O=C(CSc1nnc2ccccn12)c1ccccc1 -0.613%
CN(C)/C=N/c1cc(=O)n(C)c(=O)n1CC1CC1 0.302%
CCn1c(CSc2nncn2-c2ccc(OC)cc2)nc2cc(S(=O)(=O)N(C)C)ccc21 -0.0262%
Cc1ccc(C(=O)Nc2nnc(-c3ccncc3)s2)o1 -0.503%
CCCN(CCC)C(=O)C1c2ccccc2Oc2ccccc21 -2.75%
O=C(NCCc1ccco1)c1nn(Cc2ccccc2)c(=O)c2ccccc12 -1.11%
COC(=O)c1c(NC(=O)CSc2nncs2)sc2c1CCCCC2 -0.0838%
CCOC(=O)N1CCN(C(=O)c2nn(-c3ccc(C)cc3)c(=O)c3c2c2ccccc2n3C)CC1 0.678%
CCOC(=O)c1nnn(CC(=O)Nc2cccc(F)c2)c1C(=O)OCC -0.331%
CCC1=C(OC(=O)N(CC)CC)N2C(=O)OC(=NCC3CC3)[C@]2(C)[C@H]2C1=CC[C@H]1C(=O)N(CC(=O)OC)C(=O)[C@H]12 -1.92%
COc1ccc(C(=O)NCc2cn3ccccc3n2)cc1 0.842%
COc1cccc(-c2cc(NCCc3c[nH]c4ccc(OC)cc34)ncn2)c1 -0.197%
COCCNC(=O)CSc1nc2c(n1-c1ccccc1)CCCC2 0.0626%
COc1ccccc1N=C1SC(C)CN1C(=O)C1CCC1 (stereo not given) 1.07%
Cc1ccc2[nH]c3c(c2c1)CN(C(=O)CN1CCN(c2ccccc2)CC1)CC3 -1.58%
CC(NC(=O)c1cc(-c2ccccc2)on1)c1ccccc1 (stereo not given) -1.69%
O=S(=O)(c1cccs1)N1CCN(Cc2ccccc2)CC1 0.716%
CCCC(=O)Nc1nnc(CC(=O)OCC)s1 -0.653%
N#CC1=C(SCc2ccccc2)NC(=O)C(C#N)C12CCCC2 (stereo not given) 0.43%
Cc1cc(N(C)C)cc(C)[n+]1[O-] -0.606%
CC(C)(C)NC(=O)c1cc(NC(=O)c2ccco2)cc(NC(=O)c2ccco2)c1 0.733%
Cc1ccc2nc(NC(=O)C3CCN(S(=O)(=O)c4ccc5c(c4)oc(=O)n5C)CC3)sc2c1 0.323%
COC(=O)[C@@H]1C[C@@]2(O)[C@H](O)[C@H](O)[C@H](O)C[C@H]2N1Cc1ccc(C)s1 -0.918%
COC(=O)Nc1nc2ccc(Sc3ccccc3)cc2[nH]1

— PubChem BioAssay AID892 (National Center for Advancing Translational Sciences (NCATS), 2007)
